# Reference: publication PMC11062922 (Nature Chemical Biology, 2023)
# Read-outs that look alike come from different tables or passages of the source.
# Tests used:
# Details in all cases: read-out: apparent Kd, n = 1
# MAPK10 = test system: MAPK10
# PBK = test system: PBK
# PDGFRB = test system: PDGFRB
# [1] = compound concentrations:100 nM and 1000 nM (sheet 'Lestaurtinib' of Supplementary Table 1),run:Lestaurtinib_02487_R1,Plate:MR012
# [2] = compound concentrations:100 nM and 1000 nM (sheet 'Lestaurtinib' of Supplementary Table 1),run:Lestaurtinib_02584_R1,Plate:MR017
# [3] = compound concentrations:100 nM and 1000 nM (sheet 'Lestaurtinib' of Supplementary Table 1),run:Lestaurtinib_02584_R3,Plate:MR017
# [4] = compound concentrations:100 nM and 1000 nM (sheet 'Lestaurtinib' of Supplementary Table 1),run:Lestaurtinib_02601_R1,Plate:MR018
# [5] = compound concentrations:100 nM and 1000 nM (sheet 'Lestaurtinib' of Supplementary Table 1),run:Lestaurtinib_02606_R3,Plate:MR019
# [6] = compound concentrations:100 nM and 1000 nM (sheet 'Lestaurtinib' of Supplementary Table 1),run:Lestaurtinib_02724_R2,Plate:MR021
# [7] = compound concentrations:100 nM and 1000 nM (sheet 'Lestaurtinib' of Supplementary Table 1),run:Lestaurtinib_02741_R2,Plate:MR023
# [8] = compound concentrations:100 nM and 1000 nM (sheet 'Lestaurtinib' of Supplementary Table 1),run:Lestaurtinib_02748_R3,Plate:MR024
# [9] = compound concentrations:100 nM and 1000 nM (sheet 'Lestaurtinib' of Supplementary Table 1),run:Lestaurtinib_02766_R1,Plate:MR027
# [10] = compound concentrations:100 nM and 1000 nM (sheet 'Lestaurtinib' of Supplementary Table 1),run:Lestaurtinib_02795_R3,Plate:MR022
# [11] = compound concentrations:100 nM and 1000 nM (sheet 'Lestaurtinib' of Supplementary Table 1),run:Lestaurtinib_02896_R3,Plate:MR030
# [12] = compound concentrations:100 nM and 1000 nM (sheet 'Lestaurtinib' of Supplementary Table 1),run:Lestaurtinib_03172_R1,Plate:MR031
# [13] = compound concentrations:100 nM and 1000 nM (sheet 'Lestaurtinib' of Supplementary Table 1),run:Lestaurtinib_03172_R2,Plate:MR031
# [14] = compound concentrations:100 nM and 1000 nM (sheet 'Lestaurtinib' of Supplementary Table 1),run:Lestaurtinib_03252_R1,Plate:MR032
# [15] = compound concentrations:100 nM and 1000 nM (sheet 'Lestaurtinib' of Supplementary Table 1),run:Lestaurtinib_03252_R2,Plate:MR032
# [16] = compound concentrations:100 nM and 1000 nM (sheet 'Lestaurtinib' of Supplementary Table 1),run:Lestaurtinib_02741_R1,Plate:MR023
# [17] = compound concentrations:100 nM and 1000 nM (sheet 'Lestaurtinib' of Supplementary Table 1),run:Lestaurtinib_02896_R2,Plate:MR030
substance,measurement,setting,value
Lestaurtinib,potency estimated from few doses,"MAPK10; compound concentrations:100 nM and 1000 nM (sheet 'Lestaurtinib' of Supplementary Table 1),run:Lestaurtinib_02473_R2,Plate:MR010",755 nM
same,potency estimated from few doses,"MAPK10; compound concentrations:100 nM and 1000 nM (sheet 'Lestaurtinib' of Supplementary Table 1),run:Lestaurtinib_02473_R3,Plate:MR010",882 nM
same,potency estimated from few doses,"MAPK10; compound concentrations:100 nM and 1000 nM (sheet 'Lestaurtinib' of Supplementary Table 1),run:Lestaurtinib_02482_R1,Plate:MR011",469 nM
same,potency estimated from few doses,"MAPK10; compound concentrations:100 nM and 1000 nM (sheet 'Lestaurtinib' of Supplementary Table 1),run:Lestaurtinib_02482_R2,Plate:MR011",898 nM
same,potency estimated from few doses,"MAPK10; compound concentrations:100 nM and 1000 nM (sheet 'Lestaurtinib' of Supplementary Table 1),run:Lestaurtinib_02482_R3,Plate:MR011",612 nM
same,potency estimated from few doses,MAPK10; [1],798 nM
same,potency estimated from few doses,"MAPK10; compound concentrations:100 nM and 1000 nM (sheet 'Lestaurtinib' of Supplementary Table 1),run:Lestaurtinib_02487_R2,Plate:MR012",744 nM
same,potency estimated from few doses,"MAPK10; compound concentrations:100 nM and 1000 nM (sheet 'Lestaurtinib' of Supplementary Table 1),run:Lestaurtinib_02566_R1,Plate:MR014",712 nM
same,potency estimated from few doses,"MAPK10; compound concentrations:100 nM and 1000 nM (sheet 'Lestaurtinib' of Supplementary Table 1),run:Lestaurtinib_02572_R1,Plate:MR015",896 nM
same,potency estimated from few doses,"MAPK10; compound concentrations:100 nM and 1000 nM (sheet 'Lestaurtinib' of Supplementary Table 1),run:Lestaurtinib_02577_R2,Plate:MR016",636 nM
same,potency estimated from few doses,"MAPK10; compound concentrations:100 nM and 1000 nM (sheet 'Lestaurtinib' of Supplementary Table 1),run:Lestaurtinib_02577_R3,Plate:MR016",743 nM
same,potency estimated from few doses,MAPK10; [2],744 nM
same,potency estimated from few doses,MAPK10; [3],692 nM
same,potency estimated from few doses,MAPK10; [4],819 nM
same,potency estimated from few doses,MAPK10; [5],845 nM
same,potency estimated from few doses,"MAPK10; compound concentrations:100 nM and 1000 nM (sheet 'Lestaurtinib' of Supplementary Table 1),run:Lestaurtinib_02624_R1,Plate:MR020",802 nM
same,potency estimated from few doses,"MAPK10; compound concentrations:100 nM and 1000 nM (sheet 'Lestaurtinib' of Supplementary Table 1),run:Lestaurtinib_02624_R2,Plate:MR020",1320 nM
same,potency estimated from few doses,"MAPK10; compound concentrations:100 nM and 1000 nM (sheet 'Lestaurtinib' of Supplementary Table 1),run:Lestaurtinib_02624_R3,Plate:MR020",818 nM
same,potency estimated from few doses,"MAPK10; compound concentrations:100 nM and 1000 nM (sheet 'Lestaurtinib' of Supplementary Table 1),run:Lestaurtinib_02724_R1,Plate:MR021",870 nM
same,potency estimated from few doses,MAPK10; [6],518 nM
same,potency estimated from few doses,"MAPK10; compound concentrations:100 nM and 1000 nM (sheet 'Lestaurtinib' of Supplementary Table 1),run:Lestaurtinib_02724_R3,Plate:MR021",573 nM
same,potency estimated from few doses,MAPK10; [7],929 nM
same,potency estimated from few doses,"MAPK10; compound concentrations:100 nM and 1000 nM (sheet 'Lestaurtinib' of Supplementary Table 1),run:Lestaurtinib_02748_R1,Plate:MR024",747 nM
same,potency estimated from few doses,"MAPK10; compound concentrations:100 nM and 1000 nM (sheet 'Lestaurtinib' of Supplementary Table 1),run:Lestaurtinib_02748_R2,Plate:MR024",824 nM
same,potency estimated from few doses,MAPK10; [8],1610 nM
same,potency estimated from few doses,"MAPK10; compound concentrations:100 nM and 1000 nM (sheet 'Lestaurtinib' of Supplementary Table 1),run:Lestaurtinib_02765_R1,Plate:MR026",795 nM
same,potency estimated from few doses,"MAPK10; compound concentrations:100 nM and 1000 nM (sheet 'Lestaurtinib' of Supplementary Table 1),run:Lestaurtinib_02765_R3,Plate:MR026",501 nM
same,potency estimated from few doses,MAPK10; [9],1530 nM
same,potency estimated from few doses,MAPK10; [10],886 nM
same,potency estimated from few doses,"MAPK10; compound concentrations:100 nM and 1000 nM (sheet 'Lestaurtinib' of Supplementary Table 1),run:Lestaurtinib_02802_R2,Plate:MR029",1410 nM
same,potency estimated from few doses,"MAPK10; compound concentrations:100 nM and 1000 nM (sheet 'Lestaurtinib' of Supplementary Table 1),run:Lestaurtinib_02896_R1,Plate:MR030",532 nM
same,potency estimated from few doses,MAPK10; [11],592 nM
same,potency estimated from few doses,MAPK10; [12],784 nM
same,potency estimated from few doses,MAPK10; [13],591 nM
same,potency estimated from few doses,MAPK10; [14],932 nM
same,potency estimated from few doses,MAPK10; [15],717 nM
same,potency estimated from few doses,"MAPK10; compound concentrations:100 nM and 1000 nM (sheet 'Lestaurtinib' of Supplementary Table 1),run:Lestaurtinib_03260_R2,Plate:MR033",671 nM
same,potency estimated from few doses,"PBK; compound concentrations:100 nM and 1000 nM (sheet 'Lestaurtinib' of Supplementary Table 1),run:Lestaurtinib_02364_R3,Plate:MR002",2310 nM
same,potency estimated from few doses,"PBK; compound concentrations:100 nM and 1000 nM (sheet 'Lestaurtinib' of Supplementary Table 1),run:Lestaurtinib_02381_R2,Plate:MR004",1820 nM
same,potency estimated from few doses,"PBK; compound concentrations:100 nM and 1000 nM (sheet 'Lestaurtinib' of Supplementary Table 1),run:Lestaurtinib_02606_R1,Plate:MR019",1970 nM
same,potency estimated from few doses,PBK; [5],2120 nM
same,potency estimated from few doses,PBK; [16],1530 nM
same,potency estimated from few doses,PBK; [8],1440 nM
same,potency estimated from few doses,PBK; [9],1690 nM
same,potency estimated from few doses,"PBK; compound concentrations:100 nM and 1000 nM (sheet 'Lestaurtinib' of Supplementary Table 1),run:Lestaurtinib_02766_R3,Plate:MR027",1760 nM
same,potency estimated from few doses,PBK; [17],1580 nM
same,potency estimated from few doses,PBK; [11],1970 nM
same,potency estimated from few doses,PBK; [12],1810 nM
same,potency estimated from few doses,"PBK; compound concentrations:100 nM and 1000 nM (sheet 'Lestaurtinib' of Supplementary Table 1),run:Lestaurtinib_03172_R3,Plate:MR031",1840 nM
same,potency estimated from few doses,"PDGFRB; compound concentrations:100 nM and 1000 nM (sheet 'Lestaurtinib' of Supplementary Table 1),run:Lestaurtinib_02364_R1,Plate:MR002",2200 nM
same,potency estimated from few doses,"PDGFRB; compound concentrations:100 nM and 1000 nM (sheet 'Lestaurtinib' of Supplementary Table 1),run:Lestaurtinib_02381_R1,Plate:MR004",1570 nM
same,potency estimated from few doses,"PDGFRB; compound concentrations:100 nM and 1000 nM (sheet 'Lestaurtinib' of Supplementary Table 1),run:Lestaurtinib_02407_R3,Plate:MR005",428 nM
same,potency estimated from few doses,"PDGFRB; compound concentrations:100 nM and 1000 nM (sheet 'Lestaurtinib' of Supplementary Table 1),run:Lestaurtinib_02437_R2,Plate:MR007",717 nM
same,potency estimated from few doses,"PDGFRB; compound concentrations:100 nM and 1000 nM (sheet 'Lestaurtinib' of Supplementary Table 1),run:Lestaurtinib_02437_R3,Plate:MR007",1300 nM
same,potency estimated from few doses,"PDGFRB; compound concentrations:100 nM and 1000 nM (sheet 'Lestaurtinib' of Supplementary Table 1),run:Lestaurtinib_02438_R2,Plate:MR008",2020 nM
same,potency estimated from few doses,"PDGFRB; compound concentrations:100 nM and 1000 nM (sheet 'Lestaurtinib' of Supplementary Table 1),run:Lestaurtinib_02438_R3,Plate:MR008",1360 nM
same,potency estimated from few doses,"PDGFRB; compound concentrations:100 nM and 1000 nM (sheet 'Lestaurtinib' of Supplementary Table 1),run:Lestaurtinib_02443_R1,Plate:MR009",1570 nM
same,potency estimated from few doses,"PDGFRB; compound concentrations:100 nM and 1000 nM (sheet 'Lestaurtinib' of Supplementary Table 1),run:Lestaurtinib_02443_R3,Plate:MR009",279 nM
same,potency estimated from few doses,"PDGFRB; compound concentrations:100 nM and 1000 nM (sheet 'Lestaurtinib' of Supplementary Table 1),run:Lestaurtinib_02473_R1,Plate:MR010",982 nM
same,potency estimated from few doses,PDGFRB; [1],998 nM
same,potency estimated from few doses,"PDGFRB; compound concentrations:100 nM and 1000 nM (sheet 'Lestaurtinib' of Supplementary Table 1),run:Lestaurtinib_02496_R1,Plate:MR013",1610 nM
same,potency estimated from few doses,"PDGFRB; compound concentrations:100 nM and 1000 nM (sheet 'Lestaurtinib' of Supplementary Table 1),run:Lestaurtinib_02496_R3,Plate:MR013",1530 nM
same,potency estimated from few doses,"PDGFRB; compound concentrations:100 nM and 1000 nM (sheet 'Lestaurtinib' of Supplementary Table 1),run:Lestaurtinib_02566_R2,Plate:MR014",1700 nM
same,potency estimated from few doses,"PDGFRB; compound concentrations:100 nM and 1000 nM (sheet 'Lestaurtinib' of Supplementary Table 1),run:Lestaurtinib_02566_R3,Plate:MR014",1620 nM
same,potency estimated from few doses,"PDGFRB; compound concentrations:100 nM and 1000 nM (sheet 'Lestaurtinib' of Supplementary Table 1),run:Lestaurtinib_02577_R1,Plate:MR016",1800 nM
same,potency estimated from few doses,PDGFRB; [2],1790 nM
same,potency estimated from few doses,"PDGFRB; compound concentrations:100 nM and 1000 nM (sheet 'Lestaurtinib' of Supplementary Table 1),run:Lestaurtinib_02584_R2,Plate:MR017",1590 nM
same,potency estimated from few doses,PDGFRB; [3],1990 nM
same,potency estimated from few doses,PDGFRB; [4],1820 nM
same,potency estimated from few doses,"PDGFRB; compound concentrations:100 nM and 1000 nM (sheet 'Lestaurtinib' of Supplementary Table 1),run:Lestaurtinib_02601_R2,Plate:MR018",1400 nM
same,potency estimated from few doses,"PDGFRB; compound concentrations:100 nM and 1000 nM (sheet 'Lestaurtinib' of Supplementary Table 1),run:Lestaurtinib_02601_R3,Plate:MR018",1970 nM
same,potency estimated from few doses,PDGFRB; [6],749 nM
same,potency estimated from few doses,PDGFRB; [16],1370 nM
same,potency estimated from few doses,PDGFRB; [7],1340 nM
same,potency estimated from few doses,"PDGFRB; compound concentrations:100 nM and 1000 nM (sheet 'Lestaurtinib' of Supplementary Table 1),run:Lestaurtinib_02741_R3,Plate:MR023",1830 nM
same,potency estimated from few doses,"PDGFRB; compound concentrations:100 nM and 1000 nM (sheet 'Lestaurtinib' of Supplementary Table 1),run:Lestaurtinib_02768_R3,Plate:MR028",1580 nM
same,potency estimated from few doses,"PDGFRB; compound concentrations:100 nM and 1000 nM (sheet 'Lestaurtinib' of Supplementary Table 1),run:Lestaurtinib_02795_R1,Plate:MR022",1320 nM
same,potency estimated from few doses,PDGFRB; [10],1600 nM
same,potency estimated from few doses,"PDGFRB; compound concentrations:100 nM and 1000 nM (sheet 'Lestaurtinib' of Supplementary Table 1),run:Lestaurtinib_02802_R1,Plate:MR029",1590 nM
same,potency estimated from few doses,"PDGFRB; compound concentrations:100 nM and 1000 nM (sheet 'Lestaurtinib' of Supplementary Table 1),run:Lestaurtinib_02802_R3,Plate:MR029",1930 nM
same,potency estimated from few doses,PDGFRB; [17],849 nM
same,potency estimated from few doses,PDGFRB; [11],573 nM
same,potency estimated from few doses,PDGFRB; [12],1130 nM
same,potency estimated from few doses,PDGFRB; [13],754 nM
same,potency estimated from few doses,PDGFRB; [14],1320 nM
same,potency estimated from few doses,PDGFRB; [15],970 nM
same,potency estimated from few doses,"PDGFRB; compound concentrations:100 nM and 1000 nM (sheet 'Lestaurtinib' of Supplementary Table 1),run:Lestaurtinib_03260_R1,Plate:MR033",1570 nM
